Several values for one entry are separate records, joined by “and”; a condition that tells them apart may be missing. Identical values can stand only once. Inconclusive results are not listed. A call without a number means that no potency is given here. Where a structure was tested more than once in an assay, its records may differ in their call. Activity calls are given as the source filed them. The call rests on the fitted dose curve; in most records, active means well fitted cell-killing curve with a large enough effect in the repeat runs (not every such curve was filed as active); inconclusive means weak or mixed curves, or effect the other way; inactive means no such curve, though single readings can be large or run the other way.
test: qHTS assay to identify small molecule antagonists of the estrogen related receptor signaling pathway with the pleiotropic PPARgamma coactivator (PGC) from Tox21 10K library - cell viability counter screen (AID 1224840); conditions: PGC/ERR reporter cells viability, CellTiter-Fluor, 17.5 h; series mostly up to 92.4 µM; viability change, negative = cytotoxic: at the top concentration; further: nearly all actives have a fitted effect of over 40% in size
From the text: National Center for Advancing Translational Sciences [NCATS]
NIH Chemical Genomics Center [NCGC]
U.S. Environmental Protection Agency [EPA]
National Institutes of Environmental Health Sciences [NIEHS]
National Toxicology Program [NTP]
U.S. Food and Drug Administration [FDA]
Estrogen related receptors (ERRs), the first orphan nuclear receptors discovered, play an important role in the control of cellular energy metabolism. ERRs are required for high-energy production in response to the environmental challenges. The pleiotropic PPARgamma coactivator (PGC) is a major partner of ERR and a key regulator in energy homeostasis. Together they have been implicated in the etiology of metabolic disorders such as Type 2 diabetes and metabolic syndrome. ERR-alpha was also identified as an adverse marker for breast cancer progression; ERR-alpha-positive tumors have a poor prognosis. To screen and to identify environmental compounds that perturb the ERR and PGC/ERR signaling pathways could provide valuable information for potential therapeutic or preventive measures in the treatment of metabolic disease. To differentiate true PGC/ERR antagonists or agonist from cytotoxic substances, the assay is multiplexed with cell viability assay.
Tox21 Assay Protocol Summary:
The PGC/ERR cells were dispensed at 2,000 cells/5 ul/well in 1536-well white plates using a Multidrop dispenser. After the assay plates were incubated at a 37 C/5% CO2 incubator for 6 hours, 23 nL of compounds dissolved in DMSO, positive and negative controls or DMSO only was transferred to the assay plate by a pin tool. The plates were incubated at 37 C for 17.5 hours. 1 ul/well of CellTiter-Fluor reagent was added into the assay plates using a Flying Reagent Dispenser. After 30-minute incubation at 37 C/5% CO2, the fluorescence intensity in the plates was measured using a ViewLux plate reader.
Potency means the concentration at half of the fitted maximal effect.

Structure (SMILES) | Potency | viability change, negative = cytotoxic
CC(=O)C(=O)O | inactive | –
Cn1c(=O)c2c(ncn2C)n(C)c1=O | inactive | –
COc1ccc(CN(CCN(C)C)c2ccccn2)cc1 | inactive | –
CCCCC1(COC(=O)CCC(=O)O)C(=O)N(c2ccccc2)N(c2ccccc2)C1=O | inactive | –
CCOC(N)=O | inactive | –
COc1ccc(OC(F)(F)F)cc1CN[C@H]1CCCN[C@H]1c1ccccc1 | 54.5 µM (active) | –
O=c1[nH]cc(F)c(=O)[nH]1 | 44.9 µM (active) and inactive | –
CC(=O)Nc1c(I)c(NC(C)=O)c(I)c(C(=O)O)c1I | inactive | –
O=c1[nH]cnc2c1ncn2[C@H]1CC[C@@H](CO)O1 | inactive | –
Nc1ccc([N+](=O)[O-])cc1O | 30.6 µM (active) | –
CC(C)C(=O)Nc1ccc([N+](=O)[O-])c(C(F)(F)F)c1 | inactive | –
C=C(C)C(=O)OCC(C)O (stereo not given) | inactive | –
O=C1c2c(O)cccc2Cc2cccc(O)c21 | inactive | –
CC(=O)CCC(=O)O | inactive | –
CN(C)CCOC(C)(c1ccccc1)c1ccccn1 (stereo not given) | inactive | –
CN(C)C(=O)Nc1ccc(Cl)c(Cl)c1 | inactive | –
CC(C)c1c(C(=O)Nc2ccccc2)c(-c2ccccc2)c(-c2ccc(F)cc2)n1CC[C@@H](O)C[C@@H](O)CC(=O)O | inactive | –
Cc1ncc([N+](=O)[O-])n1CCO | inactive | –
Nc1c(N=Nc2ccc(-c3ccc(N=Nc4cc(S(=O)(=O)O)c5ccccc5c4N)cc3)cc2)cc(S(=O)(=O)O)c2ccccc12 | 21.7 µM (active) | –
CC1(C)S[C@@H]2[C@H](NC(=O)[C@H](N)c3ccccc3)C(=O)N2[C@H]1C(=O)O | inactive | –

Structure (SMILES) | Potency | viability change, negative = cytotoxic
O=S1(=O)OC(c2ccc(O)cc2)(c2ccc(O)cc2)c2ccccc21 | 30.6 µM (active) and 27.3 µM (active) and 21.1 µM (active) | –
C1=CC2C3C=CC(C3)C2C1 (stereo not given) | – | 4.12% (inactive)
Cc1cccc(C)c1 | inactive | –
NC(=O)c1cccnc1 | inactive | –
CCCCCCc1ccc(O)cc1O | inactive | –
Cc1cn([C@H]2C=C[C@@H](CO)O2)c(=O)[nH]c1=O | inactive | –
O=C1NC(=O)C(c2ccccc2)(c2ccccc2)N1 | inactive | –
CC1(C)O[C@@H]2C[C@H]3[C@@H]4CCC5=CC(=O)C=C[C@]5(C)[C@@]4(F)[C@@H](O)C[C@]3(C)[C@]2(C(=O)CO)O1 | inactive | –
Nc1c2c(nc3ccccc13)CCCC2 | – | 16.8% [at 42.5 µM] (inactive)
Cc1ccc(S(=O)(=O)O)cc1 | inactive | –
C[C@](N)(Cc1ccc(O)c(O)c1)C(=O)O | inactive | –
C/C=C/C=C/C(=O)O | inactive | –
CCOc1ccc(NC(C)=O)cc1 | inactive | –
CN1CCC[C@H]1c1cccnc1 | inactive | –
O=C(O)CC(O)C(=O)O (stereo not given) | inactive | –
CCCc1cc(=O)[nH]c(=S)[nH]1 | inactive | –
CC(O)(P(=O)(O)O)P(=O)(O)O | inactive | –
CC12CCC(CC1)C(C)(C)O2 | inactive | –
CCCCCCCC(=O)OCC(COC(=O)CCCCCCC)OC(=O)CCCCCCC | inactive | –
Cc1c(C(=O)O)c(O)cc2c1C(=O)c1c(O)c([C@@H]3O[C@H](CO)[C@@H](O)[C@H](O)[C@H]3O)c(O)c(O)c1C2=O | – | -15.5% [at 42.5 µM] (inactive)

— PubChem BioAssay (Tox21)
